# Rows were chosen to be rich in hits. Some 8.8% of all compounds tested hit in one or more screens of this group.
# KB-V1 cytotox: KB-V1 MDR subline cytotoxicity. KB-V1 MDR cells viability, CellTiter-Glo, 72 h. Potency, µM (highest dose often 46.1 µM), usual class: cytotoxic. 3.4% of 400,000 active. AID 1347076; also: potency is read from the fitted curve at half-maximal effect; nearly all actives have a fitted effect of over 60% in size
#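 Cells of the MDR subline KB-V1 are plated, dosed with compound at multiple concentrations, and incubated 72 h at 37 degrees C; CellTiter-Glo is then added and luminescence read after 10 min.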
# HT1080NT lethal: kills 2HG-producing HT-1080-NT fibrosarcoma cells; AID 686970; Potency, µM (top dose mostly 46.1 µM), inactives show top-dose activity, negative = less viability, most hits filed as cytotoxic; 1.6% of 360,000 active; HT-1080-NT fibrosarcoma viability, CellTiter-Glo ATP luminescence, 48 h;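 also: NT is the 2HG producing partner of a matched IDH1 knockdown line; potency is read from the fitted curve at half-maximal effect; 0% = DMSO-treated cells and -100% = media-only wells without cells; nearly all actives have a fitted effect of over 55% in size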
#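 HT-1080-NT fibrosarcoma cells (2HG-overproducing), 750 cells/well in RPMI with 5% FBS, dosed after 2 h and incubated 48 h at 37C. CellTiter-Glo luminescence normalized to DMSO and no-cell wells; concentration-response curves fitted and classed.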
# HT1080 IDH1KD tx: toxicity to HT-1080 IDH1 knockdown cells (counter line); Potency, µM (series often up to 46.1 µM), without a hit: at the top dose activity, negative = toxicity, hits mostly cytotoxic; 2% of 360,000 active; HT-1080 IDH1 knockdown viability, ATP luminescence, 48 h;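 also: potency is read from the fitted curve at half-maximal effect; 0% = DMSO wells and -100% = cell-free medium wells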
#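 Cytotoxicity counter-line: IDH1KD HT-1080, 48 h, CellTiter-Glo. Curves classed by r2, magnitude and activity.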
# IL1B secr inh: inflammasome signaling inhibition, IL-1 beta readout. THP-1 LPS/ATP IL-1B secretion, AlphaLISA, 16 h; stronger effect = lower value. 4.7% of 360,000 active. activity change, % at 57.5 µM; in the data active = activity change below about -50%; inconclusive = mostly about -30% to -49%
#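 THP-1 cells pretreated 1 hr with compounds (up to 57.5 uM final), then stimulated with LPS (250 ng/mL final) plus ATP (1.25 mM final); secreted IL-1B measured by AlphaLISA after 16 hr, decreased signal indicating inhibition.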
# KB-3-1 tox: kills parental KB-3-1 adenocarcinoma cells; KB-3-1 viability, CellTiter-Glo ATP luminescence, 72 h; Potency, µM (series often up to 46.1 µM), usual class: cytotoxic; 1.4% of 400,000 active; also: potency is read from the fitted curve at half-maximal effect; nearly all actives have a fitted effect of over 60% in size
#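 Cytotoxicity in the drug-sensitive parental line KB-3-1 was scored as loss of CellTiter-Glo luminescence following 72 h incubation with compound. Values come from curve fitting of normalized concentration-response data.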
# * marks the source's active call; other numbers are inactive results; i = inactive; ? = inconclusive; . = no result shown; [ ] = remark or other dose. Unless noted, calls follow the shape of the dose curve; as a rule, active = well fitted curve in the direction sought with a large enough effect; inconclusive = small, poorly fitted or top-dose-only effect, or another doubt; inactive = no such curve, though single readings can be large; an effect the other way counts as inactive or inconclusive. Unless noted, % is scaled to controls: 0 for no effect and ±100 for the full control effect.
SMILES,KB-V1 cytotox,HT1080NT lethal,HT1080 IDH1KD tx,IL1B secr inh,KB-3-1 tox
Nc1ccc(N2CCN(c3cccc(Cl)c3)CC2)cc1,21µM*,6%,1%,?,?
Cc1cc(-c2ccccc2)nc(N/N=C/c2ccc([N+](=O)[O-])cc2)n1,23µM*,-9%,-9%,-87*,i
CC(=O)Nc1c(C(=O)Nc2ccccc2F)oc2ccccc12,i,.,.,.,i
COc1ccc(N2CCN(C(=O)C(=O)c3cc(OC)c4ccccc4c3)CC2)cc1,?,-6%,?,-2,?
Cc1ccc(NC(=O)c2ccc(S(=O)(=O)N3CCOCC3)cc2)nc1,16µM*,2%,-2%,-1,i
CC(C)CCOP(=O)(c1ccc(N(C)C)cc1)C(O)c1ccc(N(C)C)cc1 (stereo unspecified),i,-13%,-18%,-22,i
C=CCOc1cccc(/C=C2\C(=O)N(Cc3ccc(C)cc3)C(C)=C2C(=O)OC)c1,i,-19%,-16%,-91*,?
O=C(CC[C@H]1O[C@@H](n2cnc3c(NC(=O)c4ccccc4)ncnc32)[C@H](O)[C@@H]1O)NCCc1cc2ccccc2[nH]1,i,5%,1%,?,i
Cc1cc(C)c2cc(CN(CCO)C(=O)Nc3ccc(Cl)cc3)c(=O)[nH]c2c1,i,-3%,-16%,-58*,i
COCc1cn(CC(=O)c2sc(NC(=O)C(C)(C)C)nc2C)nn1,i,14%,8%,4,i
COc1ccc(O)c(/C=N/NC(=O)c2ccc(N3CCCC3=O)cc2)c1,i,?,23µM*,13,?
Cc1scc(C(=O)N/N=C/c2ccc(Cl)s2)c1C,?,21%,21%,-6,i
COc1ccc(CNC(=O)c2cc3c(=O)n(Cc4ccc(OC)cc4)ccc3nc2C)cc1,i,.,.,.,2.6µM*
CC(C)Cc1cc(C(=O)Nc2ccc3c(c2)OCO3)no1,i,?,5.2µM*,-22,?
COCCCNC(=O)c1ccc(Cn2c(=O)c3ccccc3n(Cc3cc(C)ccc3C)c2=O)cc1,?,-2%,-5%,-18,?
COc1ccc(-c2nc3ccccc3n2Cc2ccccc2)cc1,i,-13%,-24%,-1,i
COc1ccc(N(CC(=O)NCCSCc2ccc(C)cc2)S(=O)(=O)c2ccccc2)cc1,6.5µM*,-25%,?,i,?
O=C(Nc1cccnc1)c1ccccc1NS(=O)(=O)c1ccc(F)cc1,21µM*,-7%,-7%,19,?
Cn1c(-c2sc3ccccc3c2Cl)n[nH]c1=S,16µM*,8%,2%,-6,21µM*
CC(=O)/C(=N\Nc1cccc(Cl)c1)Sc1cccc2cccnc12,i,6%,7%,30,i
Cc1ccccc1NC(=O)CSc1nnc(NC(=O)c2ccco2)s1,i,-2%,-3%,0,i
COc1ccc(NC(=S)NC(=NS(=O)(=O)c2ccc(Cl)cc2)c2ccccc2)cc1,i,-11%,-23%,0,21µM*
Cc1ccc(-c2ccc(=O)[nH]n2)cc1,?,13%,9%,0,i
Oc1ccc(/C=N/Nc2cccc3cccnc23)c(O)c1,i,?,-14%[9.24 µM],-77*,i
N#Cc1cc2c(=O)n3ccccc3nc2n(-c2ccccc2Cl)c1=O,i,?,?,-3,?
SMILES,KB-V1 cytotox,HT1080NT lethal,HT1080 IDH1KD tx,IL1B secr inh,KB-3-1 tox
CC1(C)Cc2c(C#N)c(N3CCN(C(=O)c4ccco4)CC3)nc(-c3ccco3)c2CS1,5.8µM*,4%,6%,-4,i
CC(Oc1ccccc1)C(=O)Nc1ccc(S(=O)(=O)N2CCN(C)CC2)cc1 (stereo unspecified),i,0%,1%,-26,i
O=c1c2cn[nH]c2nc(SCc2c(F)cccc2F)n1-c1ccc(Cl)cc1,i,-13%,?,-74*,?
NC(=O)c1ccc(NC(=O)c2ccc3c(c2)CCN3S(=O)(=O)c2ccccc2)cc1,?,-20%,-6%,24,i
CCOC(=O)N1CCN(C(=O)CSCC(=O)Nc2nc(-c3ccc(OC)cc3)cs2)CC1,21µM*,-19%,-21%,-13,?
CCOc1ccc(N(Cc2cc3ccc(C)cc3[nH]c2=O)S(=O)(=O)c2ccccc2)cc1,i,?,?,?,16µM*
COc1ccccc1CNC(=O)C(Cc1c[nH]c2ccccc12)NC(=O)OCc1ccccc1 (stereo unspecified),18µM*,-16%,-13%,-26,?
O=C(c1ccccc1Cc1ccccc1)N1CCN(S(=O)(=O)c2ccccc2Br)CC1,?,3%,2%,-61*,i
CN(C)CCCN1c2ccccc2CCc2ccccc21,?,-2%,-4%,?,i
Cc1ccc(Cn2cc(CCC(=O)O)c3ccccc32)cc1,i,6%,6%,33,i
Cc1cccc2[nH]cc(/C=C3/C=Nc4ccccc43)c12,i,.,.,.,i
c1ccc(Cn2nnc3c(N4CCc5ccccc5C4)ncnc32)cc1,15µM*,17%,9%,-11,i
Cc1nc2ccn(Cc3cccnc3)c(=O)c2cc1C(=O)NCc1ccc(Cl)cc1,i,.,.,.,?
COCCSc1ncnc2c1oc1nc3c(cc12)COC(C)(C)C3,i,-10%,?,-2,?
COC(=O)C1=C(C)N(Cc2ccccc2)C(=NCc2ccc(OC)cc2)N[C@H]1c1ccccc1,?,-21%,?,-52*,i
O=C(NC1CCCCC1)N(Cc1nc2ccccc2c(=O)[nH]1)C1CCCCC1,i,-4%,10%,-9,i
CSc1cccc(NC(=O)CC(c2cccs2)N2Cc3ccccc3C2=O)c1 (stereo unspecified),i,.,.,.,i
O=C(NCC(c1cccs1)N1CCOCC1)C1CCN(S(=O)(=O)c2c(Cl)cccc2Cl)CC1 (stereo unspecified),?,-4%,-5%,9,i
c1ccc(Cc2nnc3sc(-c4ccncc4)nn23)cc1,i,3%,-15%,-4,i
Cc1cc(C)nc(NC(=O)/C=C/c2ccc(Cl)cc2Cl)c1,9.2µM*,13%,9%,-53*,i
CCOC(=O)c1c(NC(=O)N/N=C/c2ccccc2OCC)sc(C(C)=O)c1C,?,10%,10%,57,16µM*
O=c1c2sc3ccccc3c2n(Cc2cccc(Cl)c2)c(=O)n1Cc1ccccc1,i,.,.,.,i
Cc1nc2cc(C(=O)OCC(=O)NC3CCS(=O)(=O)C3)ccc2n1-c1ccccc1 (stereo unspecified),i,18%,17%,-8,i

# Assay outcomes deposited in PubChem BioAssay by National Center for Advancing Translational Sciences (NCATS).
